# The list is not random: actives were taken first. Their share in the collection is about 12%.
# ALDH1A1 block: blocks purified human ALDH1A1 activity; AID 1030; actives 7.3% (n = 220,000); P00352; Potency, µM (doses to about 75.3 µM), for the others: at the top dose activity, negative = inhibition, actives largely listed as inhibitors; Purified ALDH1A1, NADH fluorescence, propionaldehyde substrate; active means well fitted inhibition curve with a large enough effect, not every such curve was filed as active; inconclusive means small, poorly fitted or top-dose-only effect, or another doubt; inactive means no such curve, though single readings can be large or run the other way;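 further: plate controls were no enzyme wells and a reference inhibitor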
# Sfp inh: inhibitors of Bacillus subtilis Sfp phosphopantetheinyl transferase; actives 3.5% (n = 310,000); Biochemical Sfp PPTase activity, qHTS; Potency, µM, for inactives: largest response in the series, negative = inhibition, actives largely listed as inhibitors; AID 1490;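 further: the enzyme is Sfp with the accession as filed and its product quenches rhodamine fluorescence; 0% = enzyme reaction without inhibitor and -100% = no enzyme wells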
#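 With Hepes-Na pH 7.6 buffer containing 10 mM MgCl2, Sfp (15 nM) modified BHQ-2-YbbR (12.5 uM) using rhodamine-CoA (5 uM). Two reads 30 minutes apart at 525/598 nm yielded each well's rate.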
# RORg inh: ROR gamma (mouse) transcription inhibition; Drosophila S2 Gal4-RORgamma UAS-luciferase reporter, 20 h; Potency, µM (top dose mostly 53.6 µM), without a hit: at the top dose activity change, negative = inhibition, hits mostly inhibitors; actives 5.4% (n = 310,000); P51450; further: nearly all actives have a fitted effect of over 60% in size
# Target sequence (P51450 whole entry, looked up, the tested form may be a part): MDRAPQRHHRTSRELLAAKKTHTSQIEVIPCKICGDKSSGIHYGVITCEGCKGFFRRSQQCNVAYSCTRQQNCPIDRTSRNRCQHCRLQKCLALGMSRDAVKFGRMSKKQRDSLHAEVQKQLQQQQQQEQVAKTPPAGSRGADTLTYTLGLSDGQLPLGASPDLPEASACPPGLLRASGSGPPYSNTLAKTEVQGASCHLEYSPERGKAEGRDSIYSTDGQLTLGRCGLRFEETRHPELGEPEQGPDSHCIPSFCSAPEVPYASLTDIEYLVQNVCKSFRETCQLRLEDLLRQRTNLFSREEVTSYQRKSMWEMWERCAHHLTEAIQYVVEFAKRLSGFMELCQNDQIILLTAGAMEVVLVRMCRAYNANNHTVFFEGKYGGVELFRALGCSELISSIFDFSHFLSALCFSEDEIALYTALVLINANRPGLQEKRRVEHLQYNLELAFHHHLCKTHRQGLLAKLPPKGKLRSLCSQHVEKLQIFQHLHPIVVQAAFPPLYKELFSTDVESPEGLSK
#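 Using a luciferase readout, inhibitors were identified by reduced reporter activity in Drosophila cells coexpressing a copper-inducible Gal4–ROR gamma fusion and UAS-driven Photinus luciferase, incubated 20 hr after 700 uM copper sulfate.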
# PLK1 PBD block: inhibitors of human PLK1 polo-box domain binding; P53350; Plk1 PBD binding of FITC phosphopeptide, fluorescence polarization; Potency, µM, inactives show max response, negative = inhibition, actives largely listed as inhibitors; actives 2.8% (n = 360,000); AID 720504; further: series mostly up to about 57 µM; nearly all actives have a fitted effect of over 65% in size
# VP16 counter: Gal4-VP16 reporter inhibition counter-screen; Drosophila S2 Gal4-VP16 UAS-luciferase, luminescence, 20 h; Potency, µM (titrated, usually from 53.6 µM), for inactives: top-dose activity, negative = inhibition, usual class: inhibitors; actives 3.5% (n = 310,000); AID 2546;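 further: Gal4-VP16 expression switched on by copper sulfate through the metallothionein promoter; nearly all actives have a fitted effect of over 50% in size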
# * marks the source's active call; other numbers are inactive results; ? = inconclusive; / = no result given; [ ] = another dose, or the depositor's remark. Unless noted, the call rests on the fitted dose curve; in most records, active means well fitted curve in the direction sought with a large enough effect; inconclusive means small, poorly fitted or top-dose-only effect, or another doubt; inactive means no such curve, though single readings can be large; an effect the other way counts as inactive or inconclusive. Unless noted, on the % scale 0 is the no-effect control and ±100 the full control effect; potency means the concentration at half of the fitted maximal effect.
SMILES,ALDH1A1 block,Sfp inh,RORg inh,PLK1 PBD block,VP16 counter
COc1ccc(OC)c(CN2C(=O)CN(S(C)(=O)=O)CC2(C)C(=O)Nc2c(C)cccc2C)c1 (centres undefined),/,/,/,3%,/
O=C(O)CCS(=O)(=O)c1cc(Br)cc2c1N(C(=O)C1CC1)CC2,-13%,5%,-7%,?,-7%
Cc1noc(C)c1-c1nccc(NCCN2CCOCC2)n1,?,6%,-19%,/,-2%
Nc1nc(SCC(=O)N2CCN(c3ccc(F)cc3)CC2)n[nH]1,/,/,/,-5%,/
O=C(/C=C/c1c(F)cccc1Cl)Nc1nc2ccccc2[nH]1,-15%,5%,4.5µM*,2%,?
COc1ccc(/C=C/C(=O)NC(=S)NCCc2ccc(OC)c(OC)c2)cc1,0%,22%,2.8µM*,0%,?
CCOC(=O)c1cc2c(=O)n3cccc(C)c3nc2n(Cc2ccco2)c1=NC(=O)c1cccnc1,?,25µM*,25%,-14%,7%
COc1ccc(-c2csc(C(C)(O)c3cccc(F)c3)n2)cc1 (centres undefined),/,/,/,1%,/
Cc1ccc(NC(=S)NNC(=O)c2c([N+](=O)[O-])c(C)nn2C)cc1,-3%,7%,13µM*,0%,-19%
N#Cc1ccc(C(=O)NC(=S)NC2CCCCC2)cc1,/,/,/,-18%,/
CCOc1cc(/C=C2\C(=O)N(c3ccc(C(N)=O)cc3)N=C2C)ccc1OC(=O)c1cccs1,0.71µM*,56µM*,-3%,?,-22%
O=C(C1=C(O)C(=O)N(Cc2ccco2)C1c1cccnc1)c1cc2ccccc2o1 (centres undefined),14µM*,?,28%,-25%,11%
CC(=O)Nc1ccc(SC[C@H](Cc2ccccc2)N2CCN(CCc3ccccc3)CCC2=O)cc1,/,-10%,7%,12µM*,4%
CC1=C([N+](=O)[O-])C(c2ccc(Cl)cc2)NC(=O)N1 (centres undefined),/,24%,-21%,-5%,-4%
S=C(NC1CCCCC1)N1CCC([C@H]2C=NC=N2)CC1,-3%[20.9 µM],8%,10%[16.9 µM],/,-1%[17 µM]
CNC(=O)COC(=O)c1cc(-c2ccccc2)nn1-c1ccccc1,-7%,14%,11%,9%,-4%
C(=N\c1nccs1)/c1c[nH]c2ccccc12,13µM*,45µM*,-11%,-23%,-2%
COc1cccc2c(=O)cc(C)n(CC(=O)Nc3ccc(C)c(C)c3)c12,-4%,2%,-20%,0%,?
O=C(N/N=C/c1cn(CC(=O)N2CCOCC2)c2ccccc12)c1cccnc1,/,15%,10%,-14%,4%
Oc1c(Cl)cc(Cl)cc1C=Nc1ccc(Br)cc1,36%,9%,?,-18%,-6%
CC[C@H]1C2=C3C(CC[C@H]4C(OCc5ccc(F)cc5C(F)(F)F)OC[C@](C)([C@@H]34)N(C(=O)OC(C)(C)C)C2)C(COC(C)=O)C1COC(C)=O (some centres undefined),-15%,2%,-2%,/,7%
CC(NC(=O)/C(C#N)=C/c1ccc(Cl)c([N+](=O)[O-])c1)c1ccccc1 (centres undefined),6%,25µM*,?,12µM*,?
CCCC(=O)N1CCc2cc(OC)c(OC)cc2C1c1cc2cc3c(cc2[nH]c1=O)OCO3 (centres undefined),/,/,/,1%,/
Cc1ccc(-n2ncc(Br)c(Br)c2=O)cc1,3.2µM*,4%,5µM*,-15%,2.8µM*
COc1cccc([C@@H]2CC=C(C(=O)O)CN2S(=O)(=O)c2ccc(C)cc2)c1,/,/,/,0%,/
SMILES,ALDH1A1 block,Sfp inh,RORg inh,PLK1 PBD block,VP16 counter
CCCNC(=O)C1(C)CCN(Cc2ccc3ccccc3c2Br)C1 (centres undefined),/,/,/,-15%,/
Cc1ccc2nc3cc([N+](=O)[O-])cc([N+](=O)[O-])c3cc2c1,7%,10%,?,0.95µM*,2.2µM*
CC(C)(C)c1ccc(C(=O)OCC(=O)NCc2ccco2)cc1,/,/,/,-9%,/
CC1CC[C@]2(CO)CC[C@]3(C)C(=CCC4[C@@]5(C)CCC(O)C(C)(C)C5CC[C@@]43C)C2C1C (some centres undefined),3%,3%,12%,/,6%
COc1ccc(NC(=O)COC(C)=O)cc1Cl,7%,4%,12%,27µM*,0%
NC(Cn1ccc(=O)c(O)c1)C(=O)O (centres undefined),8%,6%,5%,/,-12%
COc1cccc(C(=O)N2CCN(Cc3ccccc3C(F)(F)F)CC2)c1,?,56µM*,1%,-19%,0%

# Screening results (PubChem)
